97 compounds from PubChem BioAssay AID431 (Sanford-Burnham Center for Chemical Genomics, 2006) can be followed below.

The whole screen tested about 63,000 compounds, of which about 1,100 (1.7%) were called active. The sample as a whole holds a higher share of actives than the screen did. Potency and affinity values are given separately. Values without a mark were called inactive.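 The calls were made as follows: active = compounds whose percent cytotoxicity in the single-dose primary screen, scaled between solvent and toxic-drug controls, exceeds 50; inactive = the rest.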

A short description of this assay: viability loss of HPDE-C7K cells – cell-based, fluorescence, HTS, primary screen (AID 431).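 Also: 0% = DMSO solvent wells and 100% = doxorubicin-treated wells.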 As to conditions: HPDE-C7K KRASV12 cells, Alamar Blue viability, 48 h; at 10 µM; stronger effect = higher value.
Turning to `Cc1cccc(N(C)S(=O)(=O)c2cccc3nsnc23)c1`, the cytotoxicity was 14.4%.

With `CCS(=O)(=O)N1CCN(c2cccc(C)c2C)CC1`, the cytotoxicity is -2.5%.

On to `COc1ccc(CN2C(=O)NC3(CCCCCC3)C2=O)cc1F`, for which the cytotoxicity was -2.8%. With `COc1ccc(S(=O)(=O)Nc2cccc(Cl)c2)cc1OC`, the cytotoxicity is 9.4%. With `CCOc1ccc(C2CC(c3ccc(OC)cc3)n3ncnc3N2)cc1` (configuration not stated), the cytotoxicity is -6.4%. Then `COc1ccc(C(=O)c2ccc(OC)c(N)c2)cc1N`, with 66.7% (active); and `CS(=O)(=O)Nc1cccc2cccnc12`, with 14.8%. For `N=c1n(CCN2CCCCC2)c2ccccc2n1CC(O)c1cccc(Br)c1` (configuration not stated) the value was 59.4% (active). For `CCc1cc(C(=O)COc2ccccc2F)c(O)cc1O`, the cytotoxicity was -13.8%. `Cc1ccccc1Cn1c(=O)n(CCCC(=O)NCc2ccco2)c(=O)c2ccccc21`: the cytotoxicity was -20.6%. With `CCOC(=O)c1c(C)[nH]c(C)c1-c1ccccc1OC`, the cytotoxicity was -2.6%.

Regarding `CC1CCCCC1NC(=O)Cn1[nH]c(=O)c2ccccc2c1=O` (configuration not stated), the cytotoxicity is 0.5%. Then `COc1ccc(NC2C=CS(=O)(=O)C2)c(OC)c1` (configuration not stated), with 4.8%; and `CC(=O)c1ccc(NC(=O)C2CCCNC2=O)cc1` (configuration not stated), with -14.4%.

As to `O=C(OCC(=O)N1CCN(C(=O)c2ccco2)CC1)c1cc(=O)c2ccccc2o1`, the cytotoxicity is -1.9%. As for `COc1ccc(CNc2ccc(-c3ccc(OC)cc3)nn2)cc1`, the cytotoxicity was 59.4% (active).

In the case of `O=C1C(=O)N(CCOCCO)C(c2ccccn2)/C1=C(\O)c1ccccc1` (configuration not stated), the cytotoxicity is -29.5%. For `O=C(Nc1c(C(=O)O)oc2ccc(Br)cc12)c1ccccc1` the value was 31.7%.

On to `Fc1ccc(C2=Nn3c(nnc3-c3n[nH]c4c3CCC4)SC2)cc1`, for which the cytotoxicity is 1.2%. On to `Cc1cc(-n2c(SCCC#N)nnc2-c2cccnc2)ccc1Cl`, for which the cytotoxicity is -9.6%. As to `O=C(Oc1ccc2ccccc2c1)c1ccco1`, the cytotoxicity is 2.3%. `Cc1ccc(S(=O)(=O)NCC(=O)OCC(=O)c2cccs2)cc1`: the cytotoxicity was 4.8%. For `COCCOC(=O)c1c(C)oc2ccc(NS(=O)(=O)c3ccccc3)cc12` the value was 17.1%; for `Cc1ccc(-c2cc(-c3ccccc3)c(C#N)c(N)n2)o1`, 10.2%; for `COc1ccc2[nH]c(C(=O)O)c(CCC(=O)O)c2c1`, 1.5%. Take `OC[C@H]1O[C@@H](n2cnc3c(Nc4ccccc4)ncnc32)[C@H](O)[C@@H]1O`: the cytotoxicity is 62.3% (active). Then `Cc1ccc(CN2CC34C=CC(O3)C(C(=O)NCc3ccc5c(c3)OCO5)C4C2=O)cc1` (configuration not stated), with -15.5%; and `COc1ccc(S(=O)(=O)N2CCCCC2)cc1C(C)C`, with -10.6%. For `COc1cc(C2C(C(C)=O)=C(O)C(=O)N2CCc2ccc(OC)c(OC)c2)ccc1O` (configuration not stated) the value was 1.7%.

Consider `CCC(NC(C)C)C(O)c1ccc(O)c(O)c1` (configuration not stated), for which the cytotoxicity is 2.8%. Then `CC1CCCCN1CC(=O)Nc1sc2c(c1C#N)CCC2` (configuration not stated), with -11.1%. Then `Cc1cc(C(=O)COc2ncnc3sccc23)c(C)n1C1CC1`, with -0.1%; and `Oc1c(/C=N/c2ncn[nH]2)ccc2ccccc12`, with 65.8% (active). Then `COc1ccc2nc3sc(C(=O)NCc4cccs4)c(N)c3cc2c1`, with 5.5%; and `CC1(C)CC(=O)C2=C(C1)OC(N)=C(C#N)C2c1cccc(OC(=O)c2ccco2)c1` (configuration not stated), with -2.4%.

Consider `CS(=O)(=O)NCCCc1ccccc1`, for which the cytotoxicity is -3.7%. Then `CCC(=O)N(CCc1ccccc1C)Cc1cc2cc3c(cc2[nH]c1=O)OCO3`, with -20.6%; and `Oc1ccccc1-c1nc(NCc2ccco2)c2ccccc2n1`, with 5.3%; and `COc1cc(C2C3=C(Nc4ncnn42)c2ccccc2CC3)cc(OC)c1OC` (configuration not stated), with 62.6% (active). Then `Cn1c(-c2ccc3c(c2)OCO3)cnc1NC(=O)CCC(=O)NCCc1ccccc1`, with -0.9%; and `CCCCN(CCCC)S(=O)(=O)c1ccc(C(=O)Nc2nnc(COC)o2)cc1`, with 66.7% (active); and `COc1nc(-c2ccccc2)ccc1-c1noc(-c2ccco2)n1`, with -3%. Then `Cc1cc(C)n(-c2nc3nonc3nc2-n2nc(C)cc2C)n1`, with -2.4%. On to `Cc1ccc(O)c(-c2cc(C(=O)Nc3ccc(S(=O)(=O)N4CC(C)OC(C)C4)cc3)[nH]n2)c1` (configuration not stated), for which the cytotoxicity was -13.4%.

In the case of `COc1ccc(C2N=C(Nc3ccc(C)cc3)Nc3nc(C)cc(=O)n32)cc1` (configuration not stated), the cytotoxicity was 2.4%. For `Cc1nc2sc(C(c3cccc(F)c3)N3CCC(O)CC3)c(O)n2n1` (configuration not stated) the value was -0.3%; for `CCOc1ccc(-c2n[nH]c(C)c2Oc2ccccc2OC)c(O)c1`, 2.5%. Regarding `CC(=O)N1CCc2ccc(C(=O)CN3CCN(c4cccc(C)c4C)CC3)cc21`, the cytotoxicity was -16.3%. Then `COc1ccc(C(=O)Nc2cccc(C)c2)cc1S(=O)(=O)N1CCOCC1`, with 15.9%; and `N#Cc1nc(-c2ccco2)oc1NCc1ccc(F)cc1`, with 10.2%.

Take `CCc1nnc(NC(=O)CSc2nnc(-c3ccccc3O)n2-c2ccc(C)cc2C)s1`: the cytotoxicity is 61.3% (active). Regarding `COCCSc1ccccc1C(=O)NCCCn1ccnc1`, the cytotoxicity is -28.4%. Then `CCc1ccc(OCc2nc(-c3ccccn3)no2)c(Br)c1`, with 30.6%; and `Cc1ccc2cc3c(N)c(C(=O)N4CCOCC4)sc3nc2c1`, with -10.3%; and `Cc1ccc(CN(Cc2cccnc2)C(=O)CN2C(=O)COc3ccccc32)o1`, with -12.5%. Regarding `O=C(O)C1C2CCC(C2)C1C(=O)NCCCn1ccnc1` (configuration not stated), the cytotoxicity is -7.9%. Then `COc1ccc2nc(C)[nH]c(=O)c2c1`, with 0.4%; and `Cc1nc(SCC(=O)N2CCCc3ccccc32)c2oc3ccccc3c2n1`, with -19.9%. For `CC(C)CC(=O)N1CCN(S(=O)(=O)c2ccc(F)cc2)CC1` the value was 0.4%. Then `CC(C)(C)N1C(=O)Cc2c1nc(N)c1c(N)nc(N3CCCCC3CO)c(C#N)c21` (configuration not stated), with 59.9% (active); and `COCc1cc(=O)[nH]c(Nc2nc(C)c3ccc(C)cc3n2)n1`, with 2.4%; and `O=C(CC(c1ccco1)C1CCCCC1=O)c1ccco1` (configuration not stated), with 14.2%.

Consider `COC(=O)c1ccc(CSc2nnc(NCc3ccccc3)s2)o1`, for which the cytotoxicity is -2.2%. Then `c1ccc(N(c2ccccc2)c2nc(N3CCCC3)nc(-n3ccnc3)n2)cc1`, with 1.4%; and `CCCCOC(=O)c1ccc(NC(=O)c2ccoc2C)cc1`, with 5%.

With `O=C1CC(O)(C(F)F)Oc2ccc3ccccc3c21` (configuration not stated), the cytotoxicity is -1.2%.

For the compound `COC(=O)c1ccc(CN(c2ccc(C)cc2)S(=O)(=O)c2ccc3c(c2)OCCO3)o1`, the cytotoxicity is 7.1%.

As to `O=C(NC1CCCCC1)C(c1ccc(F)cc1)N(Cc1ccco1)C(=O)Cn1nnc2ccccc21` (configuration not stated), the cytotoxicity was -8.2%. For `COc1ccc(-c2nnc(SCc3ccccc3)n2N)cc1` the value was -12.1%; for `CCc1[nH]c(C)c(C(C)=O)c1C`, 65.5% (active); for `Cc1nnc(SCC(=O)n2c3c(c4ccccc42)CCCC3)s1`, 6.2%. As for `CCOC(=O)/C=C(\C)Sc1cc(=O)oc2ccccc12`, the cytotoxicity was 77.6% (active). Consider `C=CCn1c(SCC(=O)Nc2c(C)cccc2C)nnc1-c1cnccn1`, for which the cytotoxicity is -10%. Then `CCOC(=O)C1=C(C)NC(SCc2cc(=O)[nH][nH]2)=C(C#N)C1c1cccs1` (configuration not stated), with 41.8%. Then `COc1ccc(-c2nc(N)ncc2-c2csc(C)n2)c(O)c1`, with -17.5%; and `COC(=O)c1ccccc1NC(=O)c1ccc(COc2ccccc2)o1`, with 10.5%; and `COc1cccc(C(=O)Nc2nnc(-c3ccc(F)cc3)o2)c1`, with 10.3%. As for `CCOc1ccccc1Oc1cn[nH]c1-c1ccc(OC)cc1O`, the cytotoxicity is 61.8% (active). For `O=c1[nH]c2ccccc2n1CCCN1CCN(C(c2ccccc2)c2ccccc2)CC1` the value was 31.4%; for `CCCCN(CC)S(=O)(=O)c1ccc(C(=O)Nc2nnc(CSC)o2)cc1`, 8.9%. For the compound `CC(C)COc1ccc(C2NC(=O)NC2=O)cc1` (configuration not stated), the cytotoxicity is 3.8%.

Take `OCCNc1ncnc2c1c(-c1ccccc1)c(-c1ccccc1)n2Cc1ccco1`: the cytotoxicity is 21.6%. For `CSc1nc(N)nc(SCC(=O)c2ccc(C)cc2)c1C#N` the value was -1%; for `COC(=O)Nc1ccc(Oc2ccccc2)cc1`, -4.1%.

For the compound `CC(C)(C)NC(=O)c1ccc(COc2ccccc2Br)o1`, the cytotoxicity was -20.3%.

`Cc1ccc(-c2cc(-c3ccccc3Cl)c(C#N)c(N)n2)o1`: the cytotoxicity was 20.7%. For `NC(=O)c1c(NC(=O)Cc2cccs2)sc2c1CCC2` the value was -2.4%. In the case of `O=C(c1ccc(COc2ccc(Cl)cc2)o1)N1CCN(Cc2ccc3c(c2)OCO3)CC1`, the cytotoxicity was 94.8% (active).

As for `C=CCn1c(=O)c(C(=O)Nc2nnc(C)s2)c(O)c2ccccc21`, the cytotoxicity was 9.1%. Take `Cn1nnnc1SCC(=O)N1CCN(c2cccc(Cl)c2)CC1`: the cytotoxicity was 14.5%. Then `CCOC(=O)N1CCC(=C2c3ccc(Cl)cc3CCc3cccnc32)CC1`, with 90.6% (active). For `CC(=O)C1=C(C)NC(SCC(=O)c2ccccc2)=C(C#N)C1CC(C)C` (configuration not stated) the value was 3.7%; for `CCOC(=O)c1sc(NCCNc2nc(C)c(C(=O)OCC)s2)nc1C`, 1%; for `CSc1ccc(-c2nnn(Cc3ccccn3)n2)cc1`, -1.2%. Then `CCc1cc(-c2[nH]ncc2-c2ccc3c(c2)OCO3)c(O)cc1O`, with 64.9% (active). For the compound `Cc1nc(-c2ccc3c(c2)OCO3)cs1`, the cytotoxicity is -26.4%. On to `CCOC(=O)CSC1=C(C#N)C(c2ccc(C)s2)CC(=O)N1` (configuration not stated), for which the cytotoxicity was 49.2%.
